Consider 51 compounds from PubChem BioAssay AID504467 (National Center for Advancing Translational Sciences (NCATS), 2011).

Out of some 330,000 compounds screened, about 7,700 (2.3%) were called active. Not shown: some 26% with an inconclusive outcome. This excerpt belongs to a sample that is enriched for actives. A number with no mark means an inactive call. Calls come from the whole dose curve; as a rule, active = well fitted inhibition curve with a large enough effect; inconclusive = small, poorly fitted or top-dose-only effect, or effect the other way; inactive = flat fitted curve, though single readings scatter.
% is set by controls: 0 for no effect and ±100 for the full control effect; potency is the fitted concentration of half-maximal effect.

The nature of the experiment: qHTS screen for small molecules that inhibit ELG1-dependent DNA repair in human embryonic kidney (HEK293T) cells expressing luciferase-tagged ELG1. Note: nearly all actives have a fitted effect of over 55% in size. The following applies: HEK293T ELG1-luciferase reporter, luminescence, 16 h, DNA damage induced by 5-fluorouridine; series mostly up to 46.1 µM; activity change, negative = inhibition: at the top concentration. Put shortly:
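DMSO vehicle served as the neutral condition. Each well held 2,000 cells given 5-fluorouridine plus compound; after 16 hr at 37 °C/5% CO2, ONE-Glo was added and luciferase measured 30 min later.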
(In general: Quantitative high-throughput screening tests each substance at several concentrations.)
Regarding `C=CCn1c(SCC(=O)NC(=O)Cc2ccccc2)nc2ccccc2c1=O`, the “activity change, negative = inhibition” value was 3.04%. `COC(=O)c1cnc(Nc2cc(C)ccc2OC)c2ccccc12`: the “activity change, negative = inhibition” value is -1.92%. Same read-out and setting: in the case of `C/C=C/c1ccc(OCC(=O)OCC(=O)Nc2c(C)nn(-c3ccccc3)c2C)c(OC)c1` it was 12.9%; in that of `COc1ccc(N2CCN(c3ccc([N+](=O)[O-])cc3Cl)CC2)cc1`, -2.92%; in that of `Cc1ccc(Nc2nnc(SC(C)C(=O)NC3CC3)s2)cc1` (stereo unspecified), -26%. As for `O=C(NCCc1ccc(F)cc1)c1ccc(S(=O)(=O)N2CCCCC2)cc1`, the “activity change, negative = inhibition” value was -11.7%. Same read-out and setting: then `Cc1nnc(SCC(=O)N/N=C/c2cn(-c3ccccc3)nc2-c2ccc(F)cc2)n1-c1ccccc1`, with -7.68%; and `CN1CCN(Cc2nc3c(c(=O)n(C)c(=O)n3C)n2Cc2cccc3ccccc23)CC1`, with -2.34%; and `Cc1noc(C)c1S(=O)(=O)N(C)C[C@H]1Oc2ccc(NC(=O)C3CC3)cc2C(=O)N([C@H](C)CO)C[C@@H]1C`, with 0.566%. As to `COCCOC(=O)C1=C(C)N=c2s/c(=C\c3cccs3)c(=O)n2C1c1cccs1` (stereo unspecified), the Potency was 14.6 µM (active). For the compound `Cn1c(Cc2cccc3ccccc23)nnc1SCC(=O)N1CCN(c2cccc(Cl)c2)CC1`, the Potency was 18.4 µM (active). For `Cc1ccc(C(=O)COC(=O)CCN2C(=O)C3C4CCC(C4)C3C2=O)cc1C` (stereo unspecified), the “activity change, negative = inhibition” value is -2.83%. Take `C[C@H](NS(=O)(=O)c1ccc(Cl)cc1)C(=O)OCC(=O)N1CCOCC1`: the “activity change, negative = inhibition” value is -8.58%. On the same count and under the same terms, then `Cn1c(=O)c2sccc2n(Cc2ccc(Br)cc2)c1=O`, with 16.2%; and `O=S(=O)(c1ccc(F)cc1)N1CCN(Cc2ccccc2C(F)(F)F)CC1`, with -2.01%. Turning to `COc1ccc(CNC(=O)/C(C#N)=C/c2cccc(OC)c2OC)cc1`, the “activity change, negative = inhibition” value is -0.822%. On the same count and under the same terms, in the case of `CC(=O)c1sc(NC(=O)CCN2C(=O)C3CC=CCC3C2=O)nc1-c1ccccc1` (stereo unspecified) it was -10.9%; in that of `O=C(OCC(=O)N1CCN(C(=O)c2ccco2)CC1)c1ccc(Cl)c(Cl)c1`, 11.7%.

Take `COc1cc(OC)cc(-c2sc3ccc(OC)cc3c2-c2ccc3cc[nH]c3c2)c1`: the “activity change, negative = inhibition” value was 0%. Still for that read-out and setting: then `COc1ccc2c(c1OC)C(=O)OC2c1c(O)nc(SC)n(-c2ccccc2)c1=O` (stereo unspecified), with -5.33%. Consider `FC(F)(F)c1nc2ccccc2nc1N/N=C/c1ccc(Cl)cc1`, for which the “activity change, negative = inhibition” value was -5.61%. On the same count and under the same terms, in the case of `COc1ccc(CNC(=O)C(C)n2nc(C)c3c(C)n(-c4ccccc4)nc3c2=O)c(OC)c1` (stereo unspecified) it was -14.9%.

Take `CC1CCCCN1S(=O)(=O)c1ccc(S(=O)(=O)N(CC(=O)Nc2ccccc2)Cc2cccs2)cc1` (stereo unspecified): the Potency is 18.4 µM (active).

Take `CC(C)(C)c1ccc(C(=O)NCCC(=O)NCc2ccco2)cc1`: the Potency was 5.8 µM (active).

On to `CCN1CCN(Cc2nc3c(c(=O)n(C)c(=O)n3C)n2CC(=O)c2ccccc2)CC1`, for which the “activity change, negative = inhibition” value is 14.6%. Still for that read-out and setting: in the case of `NC(=O)c1cc(-c2cccnc2)nc2ccc(Br)cc12` it was -0.487%. With `O=C(COc1ccc(S(=O)(=O)Nc2cccc(C(F)(F)F)c2)cc1)N1CCOCC1`, the “activity change, negative = inhibition” value was -4.33%.

Take `Cc1cccc(-c2nc(Nc3ccc(O)cc3)c3ccccc3n2)c1`: the Potency is 20.6 µM (active). Regarding `CCOC(=O)C1CCN(C(=O)Cn2nc(C)c3c(C)n(-c4ccccc4)nc3c2=O)CC1`, the “activity change, negative = inhibition” value is 3.06%. Same read-out and setting: then `Cc1ccc(S(=O)(=O)Nc2ccc(F)c(S(=O)(=O)N3CCOCC3)c2)cc1`, with -19.8%; and `COc1ccc(C(C(=O)NC2CCCC2)N(CCCO)C(=O)Cn2nnc(-c3ccc(C)o3)n2)cc1` (stereo unspecified), with 9.12%.

Regarding `COC(=O)CSc1nc2ccccc2c(=O)n1Cc1ccccc1`, the “activity change, negative = inhibition” value was -3.93%. Regarding `C#CCOCCOCCOCCNc1nc(N2CCN(C(=O)[C@H](CCCN=C(N)N)n3cc(C(N)[C@@H](C)CC)nn3)CC2)nc(N2CCN(C(=O)[C@H](CO)n3cc([C@@H](N)C(C)C)nn3)CC2)n1` (stereo partly specified), the “activity change, negative = inhibition” value was 1.11%. For `Cc1ccc([C@@H]2CC=C(C(=O)O)[C@H](c3cccc(Cl)c3)N2S(=O)(=O)c2ccc(C)cc2)cc1`, the “activity change, negative = inhibition” value was 10.9%. Take `CCCSc1nc2sc3c(c2c(=O)n1-c1ccc(OC)cc1)CCN(C)C3`: the “activity change, negative = inhibition” value was -16%. `COc1cc(/C=C/C(=O)OCC(=O)c2ccccc2)cc(OC)c1OC`: the “activity change, negative = inhibition” value was 0.612%. The same measure, in the same setting: then `COc1ccc(NC(=O)COC(=O)Cn2c(C)nc3ccccc32)cc1OC`, with 9.39%; and `COc1cc(C(=O)NCc2ccc(-n3cccc3)cc2)cc(OC)c1OC`, with 14.2%; and `COCCN(CCOC)S(=O)(=O)NC[C@H]1O[C@@H](n2cnc3c(N)ncnc32)[C@H](O)[C@@H]1O`, with -3.78%. As for `CCn1ccnc1CN1CCCC(C(=O)c2ccc3c4c(cccc24)CC3)C1` (stereo unspecified), the “activity change, negative = inhibition” value was 8.93%. Take `CC(=O)Nc1ccc(-c2csc(NC(=O)Nc3ccccc3)n2)cc1`: the Potency is 7.3 µM (active). For the compound `CCn1c(NCCc2ccc(OC)c(OC)c2)nc2c1c(=O)n(C)c(=O)n2C`, the Potency is 11.6 µM (active). On to `CCn1c(O)c(N=NC(=O)c2cccc(S(=O)(=O)N3CCCCC3)c2)c2ccccc21`, for which the Potency is 23.1 µM (active).

Consider `COc1ccc(-c2nnc(NC(=O)CS(=O)(=O)c3ccc(Cl)cc3)o2)c(OC)c1`, for which the “activity change, negative = inhibition” value is 1.46%. The same measure, in the same setting: in the case of `CCC(=O)Nc1ccc(C(=O)Nc2ccc3c(c2)C(=O)N(CC2CCCO2)C3=O)cc1` (stereo unspecified) it was -6.04%; in that of `NS(=O)(=O)c1ccc(NC(=O)COC(=O)c2cc3ccccc3oc2=O)cc1`, 8.99%. On the same count and under the same terms, in the case of `O=C(NCc1ccccc1CN1CCCC1)C1CCN(S(=O)(=O)c2ccc(Cl)cc2)CC1` it was 10%.

Regarding `COC(=O)c1cc(Oc2ccc(S(=O)(=O)N3CCOCC3)cc2[N+](=O)[O-])cc(C(=O)OC)c1`, the “activity change, negative = inhibition” value is -0.0128%. Consider `O=C(CN1C(=O)c2cccc3cccc(c23)C1=O)N1CCCCC1`, for which the “activity change, negative = inhibition” value is -4.51%. `O=C(NCCc1ccccn1)c1cc(-c2ccc(Cl)cc2)nc2ccccc12`: the Potency was 23.1 µM (active). With `COc1cccc(N(CC(=O)Nc2cccc(F)c2)S(C)(=O)=O)c1`, the “activity change, negative = inhibition” value was 0.188%.
